Screen size: about 320,000 compounds; about 1,300 (0.41%) were called active. Inconclusive results (about 3%) are left out. How the calls were made is not given here. Not all results are given here. Potency and affinity values are given separately.
Assay: growth inhibition of non-replicating M. tuberculosis (AID 488890);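 further: plate controls were DMSO cells for no effect and high antibiotic wells for full effect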
Settings: Mycobacterium tuberculosis non-replicating, at 25 µM, stronger effect = higher value

Structure (SMILES)	inhibition
O=C(Nc1nnc(C2=COCCO2)o1)c1ccc(S(=O)(=O)N2CCCC2)cc1	6.48%
CC(=O)Nc1nnc(C2=COCCO2)o1	3.17%
CS(=O)(=O)c1cccc(C(=O)Nc2nnc(C3=COCCO3)o2)c1	22.2%
CN(C)c1ccc(C(=O)Nc2nnc(C3=COCCO3)o2)cc1	-3.42%
COc1cc(C(=O)Nc2nnc(C3=COCCO3)o2)cc(OC)c1OC	-6.31%
COc1ccc(C(=O)Nc2nnc(C3=COCCO3)o2)cc1OC	-10.9%
O=C(O)CN1C(=O)c2cccc3c(Br)ccc1c23	2.53%
CCOC(=O)Cn1nnnc1CN(CCc1ccccc1)Cc1cc2cc(CC)ccc2[nH]c1=O	-14.2%
COc1ccc(Nc2nc3cc(C)ccc3cc2C#N)c(OC)c1	-16.1%
Cc1cc(NC(=O)Cn2nnc3sc4c(c3c2=O)CCCC4)no1	9.47%
CCCn1c(C(C)NC(=O)c2ccccc2)n[nH]c1=S (stereo unspecified)	13.1%
COc1cccc(-c2ccc(NC(=O)C3CCCN(Cc4nccn4C)C3)cc2)c1 (stereo unspecified)	58%
O=C(Nc1cc(Cl)ccc1-n1cncn1)c1cc(F)c(F)c(F)c1F	14%
COc1cc(/C=C2\SC(=O)N(CC(=O)Nc3ccc(C)cc3)C2=O)cc(Cl)c1OCC(=O)O	12.1%
O=C(NCCNC(=O)c1ccc(Br)o1)c1ccc(Br)o1	-3.49%
Cc1ccc(CC(=O)NCCCc2ccccc2)cc1	21.6%
O=C(NCCCCc1ccccc1)c1ccc(Br)o1	45.4%
O=C(NCC1CCCCC1)c1cccc([N+](=O)[O-])c1	69.2%
O=C(NCC1CCN(C(=O)c2ccc([N+](=O)[O-])cc2)CC1)c1ccc([N+](=O)[O-])cc1	4.24%
O=C(CCNC(=O)c1ccc([N+](=O)[O-])cc1)NCc1cccs1	-8.88%
CCCCNC(=O)Cc1ccc(Br)cc1	74%
O=C(NCc1cccs1)c1ccccc1	64.8%
C=CCC[C@@H](Cc1ccc(F)cc1)C(=O)OC[C@@H](Cc1c[nH]c2ccccc12)NC(=O)[C@H](CC=C)CC(=O)N[C@H](CO)Cc1ccccc1	-0.91%

Structure (SMILES)	inhibition
CCCCOc1ccc(C(=O)OCC(=O)c2c(N)n(C)c(=O)n(C)c2=O)cc1	27.4%
O=C(NCCCn1ccnc1)c1cccc(Br)c1	-17.6%
COCC(=O)Nc1nc2n(n1)C(c1ccccc1Cl)CC(c1ccc(OC)cc1)N2 (stereo unspecified)	24.1%
COC(=O)c1ccc(CS(=O)(=O)c2ccccc2C)o1	2.59%
CCCn1c(N)c(C(=O)CSc2nc3ccccc3c(=O)n2Cc2ccccc2)c(=O)[nH]c1=O	21%
COc1ccc(/C=N/NC(=O)c2ccn[nH]2)cc1Cn1cc([N+](=O)[O-])cn1	-4.11%
O=C(Nc1ccc(Cl)cn1)c1cc2c(s1)-c1ccccc1OC2	27.1%
O=C(O)c1ccc(CNC(=O)c2ccc(Br)o2)cc1	21.4%
O=C(NCc1ccccc1)c1ccc(Br)o1	77.6%
O=C(NCc1ccncc1)c1ccc(Br)o1	12.8%
O=C(NCCNC1CCCCC1)c1ccco1	-9.39%
O=C(CNC(=O)c1ccc(Br)o1)NCc1ccc(F)cc1	23.3%
O=C(CNC(=O)c1ccco1)NC1CCCCCC1	5.43%
C=CCn1c(O)c(C(CC)=Nc2cc(OC)ccc2OC)c(=O)[nH]c1=O	7.07%
CCNC(=S)NNC(=O)c1ccccc1OC(F)F	-5.06%
COc1ccc(CC(C(=O)Nc2ccc(OC)cc2)c2nn[nH]n2)cc1 (stereo unspecified)	8.92%
Cc1cc(=O)oc2cc(NC(=S)NCc3cccnc3)ccc12	-4.07%
CCCC(=O)c1cc2c(cc1NC(=O)c1ccccc1F)OCCO2	4.71%
CC(=O)N1CCc2c(sc3c2c(=O)n(-c2ccccc2)c(=O)n3Cc2ccccc2Cl)C1	-8.11%
O=C(NCCCn1ccnc1)Nc1ccc2c(c1)OCO2	-2.69%
Cc1cc(C)c(-c2csc(NC(=O)C3=COCCO3)n2)c(C)c1	34.2%
Cc1cc(C)c(NC(=O)C2=COCCO2)c(C)c1	-16.1%
Cc1nc(-c2ccc(-n3nncc3-c3ccco3)cc2)cs1	58.1%

Structure (SMILES)	inhibition
Cc1ccc(C(=O)O/N=C(\N)Cc2cccs2)c(Cl)c1	60.4%
C#CCOCCOCCOCCNc1nc(N2CCN(C(=O)[C@H](CCC(=O)O)n3cc(C(N)CC(C)C)nn3)CC2)nc(N2CCN(C(=O)[C@H](CCC(=O)O)n3cc(C(N)[C@H](C)CC)nn3)CC2)n1 (stereo partly specified)	-2.67%
CCc1nc(CN2CCN(c3cc(C(F)(F)F)ccn3)CC2)c(C)[nH]1	20.5%
CCCCN(CC)CCCNC(=O)c1cc2c(-c3ccc(OC)c(OC)c3)nn(C)c2s1	34.8%
CCN(CC)CCNC(=O)c1cc2c(-c3ccc(Cl)cc3)nn(C)c2s1	67.4%
Cc1nc(C(=O)N(C)C)nn1-c1ccc(Cl)cc1Cl	-3%
COc1ccc(NC(=O)C2=Cc3ccccc3OC2)cc1	76.7%
COc1ccc(C(CNC(=O)CSc2ccc(Br)cc2C)N2CCOCC2)cc1 (stereo unspecified)	7.11%
CCN1C(=O)/C(=C\N(C(C)=O)c2ccccc2)OC1=S	6.17%
CCc1nc(N(CC)CC)c2oc3ccccc3c2n1	25.6%
c1ccc(Oc2nc(-c3cccnc3)nc3ccccc23)cc1	18.6%
Cc1ccc(Oc2nc(-c3cccnc3)nc3ccccc23)c([N+](=O)[O-])n1	-3.06%
Fc1ccc(F)c(NC2=NCCCCC2)c1	-19%
O=C(NNC1=C(C(=O)C(F)(F)F)CCC1)c1cccc(O)c1	58.3%
O=C(NNC1=C(C(=O)C(F)(F)F)CCC1)c1cccnc1	-16.6%
O=C(NNC1=C(C(=O)C(F)(F)F)CCC1)c1ccncc1	56.2%
COc1ccccc1C(=O)NNC1=C(C(=O)C(F)(F)F)CCC1	77.4%
Cc1ccc(CNC(=O)CN(c2ccc(C(C)C)cc2)S(=O)(=O)c2c(C)noc2C)cc1	7.31%
Cc1ccsc1/C=N/NC(=O)Cn1nc(C)c([N+](=O)[O-])c1C	-14.9%
COc1ccccc1N1C[C@@H]2C[C@@H](c3ccco3)N3CCC[C@@]23C1=O	14.9%
COC(=O)C1=C(N)Oc2cc(C)n(CC3CCCO3)c(=O)c2C1c1ccccc1 (stereo unspecified)	2.48%
Cc1ccnc(NC(=O)C2CCN(S(=O)(=O)c3cccc4nonc34)CC2)c1	9.48%
Cc1ccccc1NC(=O)c1cccc(S(=O)(=O)Nc2cccc(C(=O)O)c2)c1	19.2%

Structure (SMILES)	inhibition
CC1(C)Oc2ccc(C(=O)NN)cc2NC1=O	9.35%
COc1ccc(/C=C2\N=C(SC)SC2=O)cc1OC	76.1%
CC1=C/C(=C\c2ccc3c(c2)OCO3)C(=O)S1	31.9%
CCOc1ccc(N=CC2=C(O)CC(C)(C)CC2=O)cc1	31.2%
CC1(C)CC(=O)C(C=Nc2ccc(N)cc2)=C(O)C1	23.2%
CCOc1cc(C2NCc3ccccc3-n3cccc32)ccc1OC (stereo unspecified)	1.16%
O=C1CN(C(=O)COC(=O)CCC(=O)c2ccc(Cl)cc2)c2ccccc2N1	16.1%
COc1ccc(CNCc2ccc3ccccc3c2)c(OC)c1	23.2%
COc1cccc(CNCc2ccc(OC)cc2OC)c1	16.2%
COc1ccc(C)cc1NC(=O)c1sc2ncn(CC(=O)N3CCCCC3)c(=O)c2c1C	-1.26%
Cc1nc2ccc(NC(=O)c3ccc(C)c(S(=O)(=O)N4CCOCC4)c3)cc2s1	29.1%
OC1(c2ccccc2)CCN(Cc2ccccc2)CC1	-5.95%
OC(c1ccccc1)C1CN(Cc2ccccc2)CCC1(O)c1ccccc1 (stereo unspecified)	16.7%
CCN1CCC(O)(c2ccccc2)C(C(=O)c2ccccc2)C1 (stereo unspecified)	3.22%
CC1C(C)C(O)(c2ccccc2)CCN1C (stereo unspecified)	-18.2%
O=C(NCc1ccco1)[C@@H]1CSC2c3ccccc3C(=O)N21 (stereo partly specified)	-2.9%
CCCN(CC(=O)Nc1ccccc1OC)C(=O)c1ccc(=O)[nH]c1	-2.3%
CN1CCN(c2ccc(NC(=O)c3ccc(-c4ccccc4F)o3)cc2)CC1	79.5%
CS(=O)(=O)N1CCN(c2ccc(NC(=O)c3ccc(-c4ccc(Cl)cc4)o3)cc2)CC1	-19.8%
S=C(c1ccc(-c2ccc(Br)cc2)o1)N1CCOCC1	74%
NC(=O)C1CCN(C(=S)c2ccc(-c3ccc(Br)cc3)o2)CC1	76.2%
CN1CCN(c2ccccc2NC(=O)c2ccc(-c3ccc(Br)cc3)o2)CC1	7.26%
CN1CCN(c2ccc(NC(=O)c3ccc(Br)o3)cc2)CC1	-1.79%

Structure (SMILES)	inhibition
COC(=O)c1ccccc1NC(=O)CSc1ccc(C)cc1	66.9%
Cc1onc(-c2c(Cl)cccc2Cl)c1C(=O)NC(=S)Nc1sc2c(c1C(N)=O)CCC(C)C2 (stereo unspecified)	1.7%
Cc1ccccc1C(=O)NC(=S)NC1CCSC1=O (stereo unspecified)	6.25%
COc1ccc(NS(=O)(=O)c2ccc(NC(=S)NC(=O)c3ccc(Br)cc3)cc2)nn1	52.8%
CSCCC(NC(N)=O)C(=O)Nc1ccc(C)cc1 (stereo unspecified)	-6.3%
COc1ccc2cc3c(nc2c1)OCC3	52%
Cc1ccc2cc3c(nc2c1)N(c1ccccc1)CC3	-3.46%
CCOC(=O)NC(=O)/C(N=Nc1cccc(C(F)(F)F)c1)=C(\C)O	22.5%
COc1ccc(NC(=O)COC(=O)CN2C(=O)C3CC=CCC3C2=O)c([N+](=O)[O-])c1 (stereo unspecified)	3.95%
O=C(O)c1ccc(-[n+]2c(-c3ccccc3)cc(-c3ccccc3)cc2-c2ccccc2)cc1	-4.01%
CS(=O)(=O)N(CC(=O)N1CCOCC1)c1cc(C(F)(F)F)ccc1Cl	-10.6%
COc1ccc(C(=O)OCC(=O)c2ccc(Br)s2)c(OC)c1	66.5%
COc1ccc(C(=O)OCC(=O)c2ccc(Cl)s2)c(OC)c1OC	52.4%
O=C(NCCSc1ccccc1)c1ccc(CN2CCOCC2)cc1	11.6%
Cn1c(N2CCN(C(c3ccccc3)c3ccccc3)CC2)nc2c1c(=O)[nH]c(=O)n2C	-1.75%
Nc1ccc2c(c1)C(=O)c1ccccc1-2	79.4%
Nc1ccc2c(c1)C(=O)c1ccccc1C2=O	-1.17%
O=C(CSc1nnc(C2COc3ccccc3O2)o1)Nc1ccc(F)cc1Cl (stereo unspecified)	27.9%
Cc1cc(NC(=O)CSc2nnc(C3COc4ccccc4O3)o2)no1 (stereo unspecified)	1.04%

— PubChem BioAssay AID488890 (Southern Research Specialized Biocontainment Screening …, 2010)
